PvdQ acylase: P. aeruginosa PvdQ acylase inhibition; purified PvdQ acylase, fluorescence plate reader; inhibition, % at 10 µM; hit rate 0.063% among 340,000; AID 488965; in the data active = inhibition above about 30%, passing the limit was not always enough;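 note: 0% = vehicle neutral wells and 100% = reference inhibitor wells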
ARNT TACC3 PPI: disrupts binding between human ARNT and TACC3; hit rate 0.66% among 390,000; AlphaScreen His-ARNT PAS-B/GST-TACC3 binding, luminescence; TACC3 fragment carries E629A point mutation; inhibition, % at 9.99 µM; Q9Y6A5;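 active = mean inhibition of replicates at least 50% and at least half of replicates each reaching 50%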;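 note: 0% = complete ARNT plus TACC3 wells and 100% = ARNT alone without TACC3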
rRNA inh HTS: selective bacterial rRNA inhibition in E. coli | E. coli WT GFP vs humanized-ribosome RFP mutants, fluorescence, 24 h; stronger effect = lower value; DMSO median 0, no signal -100 | GFP signal change (wild-type ribosome), % (test concentration not listed) | hit rate 1.6% among 350,000 | AID 720706;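 active = significant combined selectivity score with lowered wild-type GFP, culture density cut under 30%, mutant RFP and density less affected; inactive = any of these conditions unmet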
ERAP1 inh: ERAP1 (human) enzyme inhibition; Q9NZ08; recombinant ERAP1, Leu-AMC fluorescence, 60 min; inhibition, % at 10.7 µM; hit rate 0.15% among 340,000; AID 652197;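 active = mean replicate inhibition of at least 30%, or all replicates individually reaching that 30% level; inactive = mean below 30% and not every replicate reaching it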;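 note: 0% = neutral control wells and 100% = L-leucinethiol positive control wells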
Target sequence (Q9NZ08 whole entry, looked up): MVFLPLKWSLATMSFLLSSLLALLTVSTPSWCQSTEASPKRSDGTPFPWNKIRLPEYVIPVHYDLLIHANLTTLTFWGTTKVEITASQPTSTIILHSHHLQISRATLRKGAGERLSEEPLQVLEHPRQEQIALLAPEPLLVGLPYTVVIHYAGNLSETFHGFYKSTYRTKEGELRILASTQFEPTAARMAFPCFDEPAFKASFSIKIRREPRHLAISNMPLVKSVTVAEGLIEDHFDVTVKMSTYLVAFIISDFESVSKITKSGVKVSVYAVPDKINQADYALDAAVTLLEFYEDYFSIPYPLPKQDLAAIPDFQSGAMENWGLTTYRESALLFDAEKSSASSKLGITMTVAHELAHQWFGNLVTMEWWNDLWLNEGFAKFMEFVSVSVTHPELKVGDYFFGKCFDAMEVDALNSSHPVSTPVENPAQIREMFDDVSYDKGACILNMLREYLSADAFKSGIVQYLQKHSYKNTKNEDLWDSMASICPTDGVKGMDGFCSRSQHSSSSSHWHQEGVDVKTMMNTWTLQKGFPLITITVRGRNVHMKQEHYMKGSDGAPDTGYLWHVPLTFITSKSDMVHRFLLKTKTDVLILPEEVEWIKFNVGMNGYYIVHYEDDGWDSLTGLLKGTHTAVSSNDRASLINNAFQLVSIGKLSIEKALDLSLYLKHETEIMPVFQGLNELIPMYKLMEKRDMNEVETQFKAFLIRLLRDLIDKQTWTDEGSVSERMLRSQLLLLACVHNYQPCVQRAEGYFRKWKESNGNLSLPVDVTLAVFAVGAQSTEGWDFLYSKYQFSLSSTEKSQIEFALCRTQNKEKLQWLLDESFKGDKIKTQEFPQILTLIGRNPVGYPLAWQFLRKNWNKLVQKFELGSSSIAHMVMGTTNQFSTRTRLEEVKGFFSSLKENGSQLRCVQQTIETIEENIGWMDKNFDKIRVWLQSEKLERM
CFTR F508del cor: CFTR F508del correction in bronchial cells; hit rate 0.36% among 350,000; activity (quench increase), % at 7.58 µM; CFBE cells, YFP halide quenching; stimulated with forskolin plus potentiator P3; % fluorescence drop versus neutral controls;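 active = mean added fluorescence quench of at least 8% versus neutral control, with both replicates also reaching 8%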;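 note: cells transiently co-express mutant CFTR-F508del with the halide-sensitive YFP; corrector assay measuring rescue of mutant channel to the surface after 24 h compound exposure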
Active calls of the source: *; / = no result given; ! = a repeat was not active. Hits are enriched below; roughly 2.1% of the tested compounds scored in any of these assays.

SMILES	PvdQ acylase	ARNT TACC3 PPI	rRNA inh HTS	ERAP1 inh	CFTR F508del cor
CCCC#Cc1ccc([C@H]2[C@H]3CN(C(=O)c4ccc(F)cc4)CC(=O)N3[C@H]2CO)cc1	/	/	4.0	-0.1	-2.1
Oc1ccc(NC(=S)N=Nc2c(O)[nH]c3ccccc23)cc1	-1.7	66.6*	-68.2	15.5	-1.9
CCCc1ncc(CN2CCCC(C(=O)Nc3ccc(-c4cccc(OC)c4)cc3)C2)cn1 (stereo not given)	-9.9	-2.1	-4.7	1.9	-0.2
CCOc1ccc(N(C)S(=O)(=O)c2ccc(-c3cc(C)no3)s2)cc1	-4.3	-2.7	1.1	-0.4	3.8
COc1cc(NC(=O)c2cc([N+](=O)[O-])ccc2NC(=O)CNCc2ccccn2)cc(OC)c1	-8.7	37.8*	-8.8	1.7	-1.6
COCCN=C1N[C@@H](c2ccccc2)C(C(=O)OC)=C(C)N1Cc1ccccc1	-13.9	-0.1	10.9	-2.2	-1.4
CCCCCCCC[n+]1cccc(C(=O)N(CC)CC)c1	-18.3	/	/	-1.8	2.2
COc1cccc(-c2ccc(C3[C@@H]4CN(S(=O)(=O)c5cccc(OC)c5)C[C@H]3N4)cc2)c1 (stereo not given in full)	/	/	-5.8	-2.7	21.4*!
c1ccc(Nc2ccc(NCCc3c[nH]c4ccccc34)cc2)cc1	/	/	-23.7*	3.4	2.7
O=C(COC(=O)Cc1ccc(Cl)cc1)NCCc1ccccc1	0.6	-6.5	-23.5*	-6.5	-2.8
C[C@H](CO)N1C[C@H](C)[C@@H](CN(C)CC2CCCCC2)OCCCC[C@H](C)Oc2ccc(NS(=O)(=O)c3ccc(Cl)cc3)cc2C1=O	/	-6.2	-16.2	/	1.3
COc1ccc(-c2coc3c(C(=O)NCCN(C)C)cccc23)c(C)c1	/	/	1.5	8.8	-1.2
C[C@@H]1CN([C@@H](C)CO)C(=O)Cc2cc(NC(=O)Cn3cnnn3)ccc2O[C@H]1CN(C)C(=O)Nc1ccccc1	/	-3.0	0.7	-2.4	0.6
CCCCc1cc(=O)oc2cc(C)cc(OCC(=O)N3CCC(C(=O)O)(c4ccccc4)CC3)c12	15.0	-4.1	-12.6*	-3.5	1.5
COc1ccc(-c2cc(NC(=O)Cc3c(C)[nH]c4ccccc34)ccc2Nc2cccnc2)cc1F	/	/	-0.5	-4.6	2.1
Fc1ccc(CN2CCN(C(c3ccccc3)c3ccccc3)CC2)cc1	-4.5	-6.1	-43.3	0.2	0.6
Cc1ccc(C(=O)N/C(=C\c2ccc(Br)cc2)c2nc(=S)[nH][nH]2)cc1	-13.9	9.7	-24.8*	2.6	1.0
COc1ccc(NC(=O)N(C)C[C@@H]2Oc3c(NS(=O)(=O)c4c(C)noc4C)cccc3C(=O)N([C@@H](C)CO)C[C@@H]2C)cc1	/	-6.0	3.6	-0.2	1.1
CC(=O)Nc1ccc(C(=O)CSc2nnc(-c3ccccc3F)n2CCc2ccccc2)cc1	-10.2	-1.9	-34.7*	/	-1.9
COC(=O)C1=C(C)N(Cc2ccccc2)C(=NCc2ccccc2)N[C@H]1c1cccc(F)c1	-4.9	/	-56.8	53.3*	0.4
CCc1cccc(NC(=O)Cn2c3[n+](c4ccc(C(F)(F)F)cc42)CCCCC3)c1	-0.7	/	-44.7*	4.4	0.2
COc1ccc(OCc2n[nH]c(=S)n2-c2ccc(C)cc2)cc1	-15.8	-15.4	-2.7	6.3	/
O=C(/C=C/[C@H]1O[C@@H](n2cnc3c(NC(=O)c4ccccc4)ncnc32)[C@H](O)[C@@H]1O)NCc1cccc2ccccc12	/	/	-29.1*	-2.7	-2.4
COc1ccc(OC)c(C(=O)Cn2nnc(-c3ccc(N4CCOCC4)cc3)n2)c1	-9.6	-2.3	6.1	-0.4	10.4*
CCCCC1(C2CCCC2)NC(=O)NC1=O (stereo not given)	-2.7	-0.3	8.1	1.0	12.3*
SMILES	PvdQ acylase	ARNT TACC3 PPI	rRNA inh HTS	ERAP1 inh	CFTR F508del cor
COc1cccc(S(=O)(=O)N(C)C[C@H]2Oc3cc(C#CCC(C)C)ccc3S(=O)(=O)N([C@H](C)CO)C[C@H]2C)c1	/	-7.9	-1.9	-0.3	-2.8
Clc1ccc(C2CC(c3cccs3)n3ncnc3N2)cc1 (stereo not given)	/	/	-41.0*	-3.5	0.8
C=COCCNC(=O)Nc1ccc(Cl)c(Cl)c1	-6.4	-3.0	-20.8*	-5.3	-5.8
C[C@H]1CN([C@@H](C)CO)C(=O)CCCn2cc(nn2)CO[C@@H]1CN(C)Cc1cccnc1	/	-3.1	0.2	2.1	-1.8
COC(=O)Cn1c(=O)c2c(nc3n2CC(C)CN3Cc2ccccc2)n(C)c1=O (stereo not given)	-15.3	0.8	0.8	2.9	0.9
COc1ccc(NC(=O)CCC(=O)Nc2cc(OC)c(NC(=O)c3cccs3)cc2OC)cc1	-6.9	1.2	6.2	-1.8	1.4
CS(=O)c1ccccc1O (stereo not given)	-5.1	-1.5	20.1	0.8	-3.5
CCCCCCCCCCCCCCCC[n+]1cccc(C(=O)N(CC)CC)c1	6.9	11.8	-64.2	68.3*	4.9
Cn1cccc1-c1nc2ccc(NC(=O)c3cccs3)cc2[nH]1	13.5	36.4*	/	/	/
O=C(C[n+]1ccccc1)N/N=C/c1cc(Br)ccc1O	-7.6	64.3*	-1.3	-0.3	3.4
Cc1noc(C)c1NC(=O)Nc1cccc2c1O[C@@H](CN(C)S(=O)(=O)c1ccc(Cl)cc1)[C@H](C)CN([C@@H](C)CO)C2=O	/	-5.1	1.1	2.2	3.7
CO[C@H]1CC[C@@H]2CCN(C)C(=O)C[C@@H](c3ccccc3)CN(C)C(=O)c3cccc(C#N)c3OC[C@@H]1O2	/	-8.3	1.7	-1.3	/
COc1cccc2nc3c(C(=O)NCCN(C)C)cccc3cc12	-12.1	5.5	-15.7	4.8	4.5
CC(=O)N1CCC(N(CCN2CCOCC2)C(=O)Nc2ccc(Cl)c(Cl)c2)CC1	-4.0	-2.4	-40.0*	-6.1	6.5
O=C(NC(=S)Nc1ccccc1N1CCOCC1)c1cccs1	-11.3	17.3	-29.0*	3.3	/
COCC(=O)N1C[C@@H](C)[C@H](OC)CN(C)C(=O)c2cc(NC(=O)c3ccc(F)cc3)ccc2OC[C@@H]1C	/	0.7	2.9	0.2	-0.6
O=[N+]([O-])c1ccc(N2CCCCC2)nc1N1CCCCC1	-2.0	13.0	-39.7*	1.4	-1.5
COc1ccc(NC(=O)N(C)C[C@@H]2Oc3ncc(C4=CCCC4)cc3C(=O)N([C@H](C)CO)C[C@@H]2C)cc1	/	-7.1	1.3	-1.8	-1.5
CCCC(=O)N1CC2(CN(S(C)(=O)=O)C2)c2c([nH]c3cc(OC)ccc23)[C@H]1CO	/	/	3.3	-1.6	-3.7
CN1CCN(c2nc(-c3ccccn3)nc3ccccc23)CC1	-8.5	67.3*	/	/	/
CCOC(=O)c1cc2sccc2n1CCCN1C(=O)c2ccccc2C1=O	-4.2	-1.9	-28.1*	-2.5	-0.6
O=C(C[C@H]1C=C[C@@H](NS(=O)(=O)c2cccc(F)c2)[C@H](CO)O1)NCc1ccc2c(c1)OCO2	/	-13.4	0.2	2.1	3.5
